TGFb inhibitor – qHTS for Inhibitors of TGF-b; HepG2 CAGA-GFP TGF-b/SMAD3 reporter, GFP fluorescence, 18 h; TGF-beta stimulated, 500 pg/mL final; Potency, µM (doses to about 46.1 µM), without a hit: at the highest dose activity, negative = inhibition, actives largely listed as inhibitors; hit rate 1.2% among 410,000; AID 588855, 2011; note: potency is the fitted concentration of half-maximal effect; % is set by controls: 0 for no effect and ±100 for the full control effect; nearly all actives have a fitted effect of over 65% in size
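Per well, imaged GFP fluorescence of HEPG2 CAGA-GFP cells gives the signal; cells get compound, then TGF-beta (500 pg/mL final), 18 h at 37 degrees C; %Activity versus -TGF-beta and +DMSO controls.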
TDP1 block – qHTS Assay for Inhibitors of Tyrosyl-DNA Phosphodiesterase (TDP1). hit rate 0.28% among 350,000. Potency, µM (series often up to 130 µM), without a hit: at the top dose activity change, negative = inhibition, usual class: inhibitors. Tyrosyl-DNA phosphodiesterase 1 (Homo sapiens), Q9NUW8. recombinant TDP1, AlphaScreen DNA substrate cleavage; note: potency is the fitted concentration of half-maximal effect; % is set by controls: 0 for no effect and ±100 for the full control effect; nearly all actives have a fitted effect of over 40% in size
Target sequence (Q9NUW8 whole entry, looked up): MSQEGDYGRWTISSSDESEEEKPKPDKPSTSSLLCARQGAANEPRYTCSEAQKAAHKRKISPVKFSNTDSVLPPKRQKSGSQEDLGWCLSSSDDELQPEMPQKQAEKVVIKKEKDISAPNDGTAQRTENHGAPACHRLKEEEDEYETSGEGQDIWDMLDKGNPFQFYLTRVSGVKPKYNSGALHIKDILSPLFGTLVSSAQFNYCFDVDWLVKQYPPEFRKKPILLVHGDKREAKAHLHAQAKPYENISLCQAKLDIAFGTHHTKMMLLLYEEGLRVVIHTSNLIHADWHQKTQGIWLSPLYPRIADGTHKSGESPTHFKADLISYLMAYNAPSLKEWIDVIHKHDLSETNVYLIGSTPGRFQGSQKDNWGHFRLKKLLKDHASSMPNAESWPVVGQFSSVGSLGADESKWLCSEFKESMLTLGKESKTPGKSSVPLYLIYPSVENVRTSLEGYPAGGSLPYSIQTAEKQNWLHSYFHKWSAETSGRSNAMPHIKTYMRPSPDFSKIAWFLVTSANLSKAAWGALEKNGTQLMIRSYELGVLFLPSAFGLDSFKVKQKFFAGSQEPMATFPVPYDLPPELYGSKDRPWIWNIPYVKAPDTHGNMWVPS
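Enzyme-compound mixtures sat 15 min at room temperature, followed by a 5 min reaction with 15 nM final substrate and 10 min with AlphaScreen beads. Recombinant human Tdp1 was used at 1 nM final.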
HepG2 viability – qHTS for Inhibitors of TGF-b: Cytotox Counterscreen; Potency, µM (top dose mostly 46.1 µM), for the others: at the top dose activity change, negative = cytotoxicity, usual class: cytotoxic; HepG2 CAGA-GFP viability, ATP luminescence, 18 h; AID 588856, 2011; hit rate 0.76% among 410,000; note: potency is the fitted concentration of half-maximal effect
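CellTiter-Glo luminescence gave cytotoxicity after 18 hours at 37 degrees C. The cells were HepG2 CAGA-GFP in 1% FBS DMEM, stimulated with 500 pg/mL TGF-beta after compound addition. %Activity was normalised to no-cell wells (complete cell-killing) and DMSO (no toxicity), and curves were fitted and classified.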
TDP1 cell CPT – qHTS for Inhibitors of human tyrosyl-DNA phosphodiesterase 1 (TDP1): qHTS in cells in presence of CPT; chicken DT40 Tdp1-/-;hTDP1 cells + 20 nM CPT, ATP luminescence, 48 h; Potency, µM (titrated, usually from 46.2 µM), without a hit: at the highest dose activity change, negative = growth inhibition, most hits filed as inhibitors; hit rate 12% among 420,000; AID 686979, 2013; note: potency is the fitted concentration of half-maximal effect; % is set by controls: 0 for no effect and ±100 for the full control effect; nearly all actives have a fitted effect of over 55% in size
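Cell growth measured by CellTiter-Glo luminescence after a minimum 48 h, 37 C compound exposure with 20 nM CPT in Tdp1-knockout DT40 cells stably expressing hTDP1, seeded 400/well; qHTS titration format.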
TDP1 cell noCPT – qHTS for Inhibitors of human tyrosyl-DNA phosphodiesterase 1 (TDP1): qHTS in cells in absence of CPT | Potency, µM (highest dose often 46.2 µM), for inactives: at the top dose activity change, negative = growth inhibition, actives largely listed as inhibitors | hit rate 15% among 420,000 | DT40 Tdp1-/- hTDP1 cells, no CPT, ATP luminescence, 48 h; note: potency is the fitted concentration of half-maximal effect; % is set by controls: 0 for no effect and ±100 for the full control effect; nearly all actives have a fitted effect of over 55% in size
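Camptothecin absent (DMSO only). Human TDP1-complemented DT40 knockout cells, 400 cells/well, 37 °C for minimum 48 hr; ATP measured via CellTiter-Glo, 30 min dark incubation, luminescence.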
IL1B secr inh – qHTS for Inhibitors of Inflammasome Signaling: IL-1-beta AlphaLISA Primary Screen. THP-1 LPS/ATP IL-1B secretion, AlphaLISA, 16 h; active compounds read low. activity change, % at 57.5 µM. hit rate 4.7% among 360,000; in the data active = activity change below about -50%; inconclusive = mostly about -30% to -49%; note: % is set by controls: 0 for no effect and ±100 for the full control effect
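Secreted IL-1B measured by AlphaLISA bead assay after 16 h compound exposure of THP-1 cells; compounds (final up to 57.5 uM) added 1 h before LPS (250 ng/mL) and ATP (1.25 mM) stimulation; lower signal means less secretion.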
* marks the source's active call; other numbers are inactive results; [ ] = dose if it differs, or a comment. Rows were chosen to be rich in hits. Some 19% of all compounds tested hit in one or more screens of this group. Unless noted, calls come from the whole dose curve; as a rule, active = well fitted curve in the direction sought with a large enough effect; inconclusive = small, poorly fitted or top-dose-only effect, or another doubt; inactive = no such curve, though single readings can be large; an effect the other way counts as inactive or inconclusive.

Screening COc1ccc(C2Oc3ccccc3C(=O)N2Cc2ccccc2)cc1COc1ccc(NC(C)=O)cc1 (stereo not drawn) returned TDP1 block 0.9%.
For COc1ccc(C2(CNC(=O)C(=O)Nc3ccccc3C)CCCC2)cc1OC the results were TGFb inhibitor -22.2%, TDP1 block 2.3%, HepG2 viability -7.3%, TDP1 cell CPT 23.1µM* and TDP1 cell noCPT 18.4µM*.
COC(=O)c1cc(C#N)c(NCc2ccccc2)nc1C was read as TGFb inhibitor inconclusive, TDP1 block 0.0%, HepG2 viability -11.9%, TDP1 cell CPT inconclusive, TDP1 cell noCPT 16.4µM* and IL1B secr inh -5.8.
`CCOC(=O)[C@H]1[C@H]2COc3ccc(OC)cc3[C@@H]2N2C(=O)c3ccc(Cl)cc3NC(=O)[C@@]12C` gave TGFb inhibitor 10.0%, TDP1 block 2.9%, HepG2 viability -1.7%, TDP1 cell CPT inconclusive, TDP1 cell noCPT inconclusive and IL1B secr inh -11.1.
`CC(=O)OCC1OC(C#Cc2ccc(Br)cc2)C=CC1OC(C)=O` (stereo not drawn) gave TDP1 block 0.5%[21 µM].
For FC(F)(F)c1cccc(-c2cc3nc(NC4CCCCC4)ccn3n2)c1 the results were TGFb inhibitor 15.8µM*, HepG2 viability -86.7%, TDP1 cell CPT 20.6µM*, TDP1 cell noCPT inconclusive and IL1B secr inh -22.8.
Screening O=C(COC(=O)CCC(=O)c1ccc(F)cc1)NCc1ccccc1Cl returned TGFb inhibitor 6.1%, TDP1 block -3.2%, HepG2 viability 5.1%, TDP1 cell CPT 5.9%, TDP1 cell noCPT -7.9% and IL1B secr inh 0.4.
`COc1cc(/C=N/OCC(=O)Nc2cc(C)cc(C)c2)ccc1OCc1ccc(Cl)cc1` gave TGFb inhibitor inconclusive, TDP1 block 5.6%, HepG2 viability -14.7%, TDP1 cell CPT inconclusive, TDP1 cell noCPT 13µM* and IL1B secr inh -4.7.
For Cc1ccccc1Cn1nnc2c(=O)[nH]c(C3CCN(C(=O)c4ccccc4Cl)CC3)nc21 the results were TGFb inhibitor inconclusive, TDP1 block 2.5%, HepG2 viability -17.4%, TDP1 cell CPT 16.4µM* and TDP1 cell noCPT 25.9µM*.
CCCS(=O)(=O)c1c(S(=O)(=O)CCC)c2c(C)cccn2c1C(=O)OC was read as TGFb inhibitor -27.2%, TDP1 block 3.0%, HepG2 viability -30.9%, TDP1 cell CPT 13µM*, TDP1 cell noCPT 12.6µM* and IL1B secr inh -4.6.
O=C(C[n+]1csc2ccccc21)c1ccc(I)cc1 was read as TGFb inhibitor -2.4%, HepG2 viability -2.5%, TDP1 cell CPT inconclusive and TDP1 cell noCPT 11.2µM*.
Screening CC(=O)N(C)c1cc([N+](=O)[O-])ccc1OCc1ccccc1 returned TGFb inhibitor -5.9%, HepG2 viability -15.9%, TDP1 cell CPT -9.4%, TDP1 cell noCPT -22.0% and IL1B secr inh 6.1.
`Cc1cc(C)nc(SCC(=O)c2ccc(F)cc2F)n1` gave TGFb inhibitor -0.2%, HepG2 viability -33.4%, TDP1 cell CPT -12.6%, TDP1 cell noCPT -10.0% and IL1B secr inh -7.1.
Screening CCc1nn(CC(=O)Nc2c(C)cccc2C)c(=O)c2cc3sccc3n12 returned TGFb inhibitor inconclusive, TDP1 block 2.9%, HepG2 viability -21.7%, TDP1 cell CPT -5.1% and TDP1 cell noCPT -16.9%.
`COc1ccccc1-c1noc(-c2ccc(NCC3CCCO3)c([N+](=O)[O-])c2)n1` (stereo not drawn) gave TGFb inhibitor -0.2%, TDP1 block 8.6%, HepG2 viability -10.3%, TDP1 cell CPT 18.4µM* and TDP1 cell noCPT 8.2µM*.
Screening CCN1C(=O)[C@H]2[C@@H](c3ccc(-c4cccc(Cl)c4)c(OC)c3)N[C@@](C)(C(=O)OC)[C@H]2C1=O returned TGFb inhibitor -14.7%, TDP1 block -9.5%, HepG2 viability -33.8%, TDP1 cell CPT 13µM*, TDP1 cell noCPT inconclusive and IL1B secr inh -7.3.
Screening COc1ccc(O)c(CN2CCC3(CCC(CNC(=O)C4CCCO4)O3)CC2)c1 (stereo not drawn) returned TDP1 cell CPT -0.2%[9.04 µM] and TDP1 cell noCPT -1.0%.
`Cc1ccc(C(=O)N2CCN(c3cccc(Cl)c3)CC2)cc1C` gave TGFb inhibitor -18.1%, TDP1 block 4.7%, HepG2 viability 8.2%, TDP1 cell CPT inconclusive, TDP1 cell noCPT 25.9µM* and IL1B secr inh 15.9.
Screening O=C(CSc1nnc(-c2cccs2)n1-c1cccc(Cl)c1)c1cccc2c1OCCO2 returned TGFb inhibitor 18.1%, TDP1 block -3.5%, HepG2 viability -7.8%, TDP1 cell CPT inconclusive, TDP1 cell noCPT 16.4µM* and IL1B secr inh -0.8.
For CC1CCCCN1CCCOC(=O)c1ccccc1 (stereo not drawn) the results were TDP1 cell CPT -5.9% and TDP1 cell noCPT 3.3%.
For CN(C(=O)COC(=O)c1ccccc1OCc1ccc(F)cc1)C1CCS(=O)(=O)C1 (stereo not drawn) the results were TGFb inhibitor 0.5%, TDP1 block -0.3%, HepG2 viability 1.4%, TDP1 cell CPT 0.4%, TDP1 cell noCPT 4.1% and IL1B secr inh 1.0.
For CCC1(CC)NC(=O)N(CC(=O)Nc2ccc(OCc3ccccc3)cc2)C1=O the results were TGFb inhibitor 12.9%, TDP1 block -1.4%, HepG2 viability -19.0%, TDP1 cell CPT inconclusive, TDP1 cell noCPT 18.4µM* and IL1B secr inh -2.6.
Screening Cc1cccc(NC(=O)CNC(=O)Cn2ncc(Cl)c(Cl)c2=O)c1C returned TGFb inhibitor inconclusive, TDP1 block 14.1µM*, HepG2 viability 1.2%, TDP1 cell CPT 11.6µM*, TDP1 cell noCPT 9.2µM* and IL1B secr inh -100.2*.
CN(C)c1ccc(-c2ccnc3c2CC(C)(C(=O)NCC2CC2)O3)cc1 (stereo not drawn) was read as TGFb inhibitor -30.2%, HepG2 viability -41.6%, TDP1 cell CPT 5.17µM*, TDP1 cell noCPT 5.17µM* and IL1B secr inh 19.9.
`NC(=O)C1=C[C@H](c2ccc(Br)cc2)C[C@H](OCc2ccc(CO)cc2)O1` gave TGFb inhibitor -7.6%, TDP1 block 5.1%, HepG2 viability -23.1%, TDP1 cell CPT 13µM*, TDP1 cell noCPT 20.6µM* and IL1B secr inh -12.6.
